Screening results: PubChem BioAssay, National Center for Advancing Translational Sciences (NCATS)
ELG1 DNA repair = inhibitors of ELG1-dependent DNA repair in HEK293T cells; hit rate 2.3% among 330,000; Potency, µM (top dose mostly 46.1 µM), without a hit: at the highest dose activity change, negative = inhibition, hits mostly inhibitors; AID 504467; HEK293T ELG1-luciferase reporter, luminescence, 16 h; DNA damage induced by 5-fluorouridine; also: % is scaled to controls: 0 for no effect and ±100 for the full control effect; nearly all actives have a fitted effect of over 55% in size
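Reporter activity after DNA damage by 5-fluorouridine is monitored. Compound-treated cells incubate 16 hr at 37 °C, then ONE-Glo is added for 30 min before luminescence reading.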
SW480 rereplic = inducers of DNA re-replication in SW480 colon cancer cells | SW480 DNA re-replication, Hoechst DNA content imaging, 48 h | Potency, µM (titrated, usually from 46.1 µM), without a hit: at the top dose re-replication activation, usual class: activators | hit rate 1.8% among 340,000 | AID 624297; also: % of control where 0% means no effect; nearly all actives have a fitted effect of over 55% in size
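First, 250 cells per well were seeded. Next, compound or vehicle (23 nL) was pinned in, plates sat 48 hr at 37 C. Finally Hoechst was added for 40 min before fluorescence scanning.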
MCF10A rereplic = induces DNA re-replication in MCF 10a normal breast cells. hit rate 2.9% among 350,000. MCF 10A DNA re-replication, Hoechst nuclear intensity, 48 h. AID 624296. Potency, µM (highest dose often 46.1 µM), without a hit: at the top dose activity, positive = re-replication, usual class: activators; also: % of control where 0% means no effect; nearly all actives have a fitted effect of over 50% in size
RORg inh = ROR gamma (mouse) transcription inhibition; P51450; Drosophila S2 Gal4-RORgamma UAS-luciferase reporter, 20 h; Potency, µM (titrated, usually from 53.6 µM), inactives show top-dose activity change, negative = inhibition, hits mostly inhibitors; hit rate 5.4% among 310,000; also: % is scaled to controls: 0 for no effect and ±100 for the full control effect; nearly all actives have a fitted effect of over 60% in size
Target sequence (P51450 whole entry, looked up, the tested form may be a part): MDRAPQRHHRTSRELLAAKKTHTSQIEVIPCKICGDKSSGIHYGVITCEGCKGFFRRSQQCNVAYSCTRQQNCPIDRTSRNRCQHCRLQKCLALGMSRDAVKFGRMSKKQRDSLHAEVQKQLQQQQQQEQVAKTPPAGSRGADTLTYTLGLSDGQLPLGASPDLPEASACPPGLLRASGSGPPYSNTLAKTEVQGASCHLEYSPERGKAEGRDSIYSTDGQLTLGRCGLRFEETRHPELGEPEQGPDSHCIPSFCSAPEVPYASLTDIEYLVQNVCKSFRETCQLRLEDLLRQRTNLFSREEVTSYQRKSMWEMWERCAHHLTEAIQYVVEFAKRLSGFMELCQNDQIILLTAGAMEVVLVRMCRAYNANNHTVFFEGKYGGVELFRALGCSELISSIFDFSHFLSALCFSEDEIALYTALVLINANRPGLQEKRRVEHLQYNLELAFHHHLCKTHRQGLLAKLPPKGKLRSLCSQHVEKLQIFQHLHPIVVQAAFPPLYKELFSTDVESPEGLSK
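Stable Schneider cell line, Gal4 DNA-binding domain fused to ROR gamma, UAS-luciferase. Cmpd 1 hr RT → CuSO4 700 uM final → 20 hr RT → luciferase reagent 10 min → luminescence.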
Gal4-VP16 FLuc = Gal4-VP16 reporter inhibition counter-screen. Potency, µM (highest dose often 53.6 µM), for inactives: at the highest dose activity, negative = inhibition, most hits filed as inhibitors. Drosophila S2 Gal4-VP16 UAS-luciferase, luminescence, 20 h. hit rate 3.5% among 310,000;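 also: Gal4-VP16 expression switched on by copper sulfate through the metallothionein promoter; % is scaled to controls: 0 for no effect and ±100 for the full control effect; nearly all actives have a fitted effect of over 50% in size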
* = called active by the depositor; i = inactive; ? = inconclusive; · = no result given; [ ] = another dose, or the depositor's remark. A selection: hits, their analogues and other compounds. The true share with any hit is near 10%. Calls follow the shape of the dose curve; as a rule, active = well fitted curve in the direction sought with a large enough effect; inconclusive = small, poorly fitted or top-dose-only effect, or another doubt; inactive = no such curve, though single readings can be large; an effect the other way counts as inactive or inconclusive. Potency is read from the fitted curve at half-maximal effect.

SMILES	ELG1 DNA repair	SW480 rereplic	MCF10A rereplic	RORg inh	Gal4-VP16 FLuc
C=CCn1cnc2c(c1=O)c1nc3ccccc3nc1n2/N=C/c1cccc(OC)c1	21µM*	-8%	12%	8%	?
COc1ccc2sc(-c3ccc(SC)cc3)c(/C=C/c3ccc(OC)c(OC)c3)c2c1	0%	17%	9.2µM*	·	·
Cc1sc2nc(-c3ccccn3)[nH]c(=O)c2c1-c1ccccc1	-18%	23µM*	?	1.1µM*	4.5µM*
Cc1cc(S(=O)(=O)NC2CCN(Cc3ccccc3)CC2)c(C)cc1Cl	6%	17%	?	-13%	-26%
Cc1ccc2c(c1)C1CN(C)CCC1N2C(=S)NC(=O)c1ccc(Br)cc1 (centres undefined)	?	14%	9%	0.11µM*	-73%
COCCNC(=S)NN=C1CCCCCC1	-3%	?	8.2µM*	2µM*	6.3µM*
CC1(C)CCC(C)(C)NC(=S)N1	14%	-1%	-1%	8.9µM*	?
CC(C)C[C@H](NC(=O)Nc1ccc(Oc2ccccc2)cc1)C(=O)O	-12%	-90%	-83%	2%	-6%
Cc1nn(-c2ccccc2)c(C)c1/C=C/C(=O)OCC(=O)Nc1ccc(S(N)(=O)=O)cc1	?	9%	16%	·	·
COc1ccccc1/C=C/C1(C(=O)NC2CCCC2)CC(=O)N1c1ccccc1 (centres undefined)	-25%	7.3µM*	9.2µM*	17%	-10%
O=C(Oc1ccc(Cl)c2cccnc12)N1CCOCC1	-1%	-4%	0%	-15%	-3%
Cc1ccccc1Nc1nnc(SCC(=O)NC2CCCc3ccccc32)s1 (centres undefined)	?	8%	4%	39%	2%
COc1ccccc1-c1cc(C(F)(F)F)nc(S(=O)(=O)CCCC(=O)NC(C)C)n1	?	2.9µM*	6.3µM*	4.5µM*	7.1µM*
O=C(NC1=NCCS1)c1ccccc1Br	·	12%	?	·	·
Cc1ccc(C(=O)NCCn2c(N)c(C#N)c3nc4ccccc4nc32)cc1	-2%	21µM*	?	19%	-14%
S=c1[nH]nc(-c2ccc(Cl)cc2)n1-c1ccc2c(c1)OCCO2	1%	-3%	?	3.2µM*	7.1µM*
N=C1c2ccccc2CN1NC(=O)CC12CC3CC(CC(C3)C1)C2	11%	-3%	?	-17%	-1%
C=CCC(Nc1ccco1)c1ccccc1 (centres undefined)	10%	0%	-1%	4%	18µM*
N#CCCN(C(=O)c1ccc2c(=O)n3c(nc2c1)CCCCC3)c1ccccc1	22%	4%	1%	9%	-2%
O=[N+]([O-])c1cccc(C=Nc2cccc3ccccc23)c1O	0%	?	4%	1.6µM*	-16%
COc1ccc2nc(/C=N/NC(=O)[C@H](CCSC)NC(=O)OC(C)(C)C)ccc2c1	-25%	-9%	-4%	-12%	2%
CC[C@H](C)[C@H](NC(=O)[C@H](Cc1ccc(O)cc1)NC(=O)[C@H](CCCNC(=N)N)NC(=O)[C@H](CCCNC(=N)N)NC(=O)[C@H](CC(C)C)NC(=O)[C@H](CCC(N)=O)NC(=O)[C@@H](NC(=O)[C@H](CCC(=O)O)NC(=O)[C@H](Cc1ccc(O)cc1)NC(=O)[C@H](CCC(N)=O)NC(=O)[C@H](C)NC(=O)[C@H](CCCNC(=N)N)NC(=O)[C@H](CCC(N)=O)NC(=O)[C@H](CCC(=O)O)NC(=O)[C@H](Cc1cnc[nH]1)NC(=O)[C@@H](NC(=O)[C@H](C)NC(=O)[C@H](Cc1ccc(O)cc1)NC(=O)[C@H](CC(=O)O)NC(=O)CNC(=O)[C@@H]1CCCN1C(=O)[C@H](Cc1ccc(O)cc1)NC(=O)[C@H](CCSC)NC(=O)[C@@H]1CCCN1C(=O)[C@H](CCC(=O)O)NC(=O)[C@H](CC(C)C)NC(=O)[C@@H]1CCCN1C(=O)[C@H](C)N)[C@@H](C)O)[C@@H](C)O)C(=O)N[C@@H](CC(N)=O)C(=O)N[C@H](C(=O)N[C@@H](CC(C)C)C(=O)N[C@H](C(=O)N[C@@H](CCCNC(=N)N)C(=O)N1CCC[C@H]1C(=O)N[C@@H](CCCNC(=N)N)C(=O)N[C@@H](Cc1ccc(O)cc1)C(N)=O)[C@@H](C)O)[C@@H](C)O	·	·	·	6%	6%
O=S(=O)(c1ccc(Cl)c(NC(=S)N/N=C/c2ccc(O)cc2)c1)N1CCOCC1	23µM*	18µM*	?	10µM*	6.3µM*
COc1ccc(C2c3[nH]c4ccccc4c3C[C@H]3C(=O)N(c4ccccc4C(=O)NCCN4CCOCC4)C(=O)N23)cc1 (some centres undefined)	?	2%	-15%	-1%	5%
COC(=O)[C@H](Cc1ccccc1)NC(=O)C/C=C\[C@@H](C)[C@@H](CO)OC	·	·	·	16%[10 µM]	4%[10 µM]
SMILES	ELG1 DNA repair	SW480 rereplic	MCF10A rereplic	RORg inh	Gal4-VP16 FLuc
COc1ccc(NC(=O)c2cccc(S(=O)(=O)NCc3ccco3)c2)c(OC)c1	-24%	-69%	3%	·	·
CCN(CC)CCCN(Cc1cc2cc3c(cc2[nH]c1=O)OCO3)C(=S)Nc1ccc(OC)cc1	-2%	3%	?	11%	-2%
CCOC(=O)COn1c(-n2nc(C)cc2C)nc2ccccc2c1=O	?	7%	7%	18µM*	14µM*
COc1ccc(CCNc2nc(=S)[nH]c3cc(OC)c(OC)cc23)cc1OC	-4%	-2%	2%	10µM*	?
CCOC(=O)CNC(c1ccccc1)c1cc(Br)ccc1NC(C)=O (centres undefined)	-12%	2.9µM*	-6%	-21%	2%
COC(=O)c1ccc2nc(-c3ccc(S(C)(=O)=O)cc3)cn2c1	?	-10%	-3%	1%	-17%
COCCNC(=S)N=Nc1c(O)[nH]c2ccc([N+](=O)[O-])cc12	10%	?	-2%	0.56µM*	-18%
Cc1onc(-c2ccccc2)c1C(=O)c1c[nH]c(C(=O)NCCCN2CCOCC2)c1	-1%	26%	-7%	-3%	-3%
CCCCCCn1cnc2c(oc3nc4c(cc32)CCCC4)c1=O	?	1%	10%	?	5%
Oc1cc(CNCc2ccccc2)c(O)cc1CNCc1ccccc1	·	13µM*	?	·	·
CC(C)(C)c1ccc(NC(=O)COc2ccc(-n3ccnc3)cc2)cc1	?	-6%	20%	10µM*	-13%
CN(CC1CCCN(CCc2ccc(F)cc2)C1)C(=O)CCC(N)=O (centres undefined)	2%	-8%	-7%	-18%	-1%
O=C1CCCc2cc3c(cc21)CC1(C3)Cc2cc3c(cc2C1)C(=O)CCC3	13µM*	5.8µM*	3.3µM*	?	?
OCC1CCCN(C(=S)Nc2ccc(OC(F)F)cc2)C1 (centres undefined)	?	-11%	-1%	-25%	6%
CCOc1cc(C(=O)Nc2cccc3ncccc23)cc(OCC)c1OCC	9%	-5%	0%	-16%	9%
CCOc1ccc(NC(=O)CCCc2cc(-c3ccc(OCC)cc3)on2)cc1	11%	-6%	1%	0.13µM*	1.3µM*
COc1cc(-c2cc3nc4ccccc4n3c(N)c2C#N)cc(OC)c1OC	?	?	?	-6%	-7%
Cc1cccc(C)c1NC(=O)CN(C)C(=O)c1ccc(-c2cccc(C(F)(F)F)c2)o1	?	4.1µM*	-27%	·	·
COc1cc(/C=N\NC(=O)c2cccc(Cl)c2)ccc1Oc1ccc([N+](=O)[O-])cn1	?	21µM*	?	-45%	2%
O=C1C=C(NC2=CC3OC(c4ccccc4)OCC3OC2=O)CCC1 (centres undefined)	13µM*	?	?	10µM*	10µM*
CC(C)c1ccc(/C=C/C(=O)N2CCCCCC2)cc1	?	-1%	23µM*	31%	1%
Cc1ccc(NC(=O)N2CCCCCC2)cc1C	?	-4%	3%	-1%	-6%
Cc1cccc(Nc2cc(C)c3c(O)cccc3n2)c1C	-10%	21µM*	?	-15%	?
O=C(NCc1ccc(Cl)cc1)C1CCCN(c2ncnc3c2nc2n3CCCCC2)C1 (centres undefined)	15µM*	-8%	?	-12%	2%
COCCCNC(=S)NNC(=O)c1ccccn1	?	?	?	14µM*	0%
CCC1=C2CC[C@H]3C(=O)N(C)C(=O)[C@H]3[C@H]2[C@@]2(Cc3ccccc3)C(=NCC3CC3)OC(=O)N2C1=O	·	·	·	17%	-6%
COc1ccc(CCN2CCCn3c2nc2c3c(=O)[nH]c(=O)n2C)cc1OC	-13%	?	?	1%	2%
Cc1cccc(C(=O)Nc2nnc(-c3ccncc3)o2)c1	?	14%	8%	3.2µM*	2.8µM*
